The campaign covered roughly 48,000 compounds. About 13,000 (27%) showed an effect of 50% or more. The list shows a part of the results.

Results on 106 compounds are retold here after ChEMBL document CHEMBL3988442, “University of Dundee, Small-Polar-MMV Screening Library” (2021).

The experiment concerns Wolbachia pipientis. Nature of the experiment: Anti-Wolbachia Cell-Based Screen. More on the design: scale not given: in the data most compounds retested in dose-response had high values. Conditions: 5 µM. In kind it is functional.
In the case of `O=C(Nc1cc(Cl)ccn1)c1nc(N2CCCC2)ncc1Cl`, the “Percent Effect” value is recorded as -15.57%. In the case of `Cc1cc(F)ccc1-n1cc(O)c(C(N)=O)n1` it was 117.5%; in that of `Cc1ncc(CNCC2CCCN2c2cccnn2)s1` (stereo unspecified), 6.124%. In the case of `CCc1nc(NC(=O)NCCc2cccc(C)n2)nn1C` it was -4.482%; in that of `CC(C)NC(=O)N1CCc2ncnc(-c3ccncc3)c2CC1.O=C(O)C(F)(F)F`, 129.4%; in that of `Cc1c[nH]c(CN2CC[C@@]3(O)CCN(C(=O)C4CCCC4)C[C@H]3C2)n1`, 6.79%. As to `CC(=O)Nc1ccc(S(=O)(=O)N2CCOC(Cn3ccnc3)C2)cc1` (stereo unspecified), the “Percent Effect” value is listed as 127.1%. For `O=C(N[C@@H]1CN(Cc2ccc3cc[nH]c3c2)C[C@H]1O)c1cnccn1`, the “Percent Effect” value was found to be 102.1%. In the case of `COc1ccccc1[C@@H]1CN(Cc2csc(C(C)=O)c2)C[C@H]1C(=O)O`, the “Percent Effect” value is reported as -15.68%. With `CC(C)NC(=O)C1(CC2CC(c3ccc(F)cc3)=NO2)CCNCC1.O=C(O)CC(O)(CC(=O)O)C(=O)O` (stereo unspecified), the “Percent Effect” value stood at 90.44%. As to `Cc1ccc(-c2cc(C(=O)N(C)Cc3noc4c3CCCC4)[nH]n2)s1`, the “Percent Effect” value amounted to 126%. In the case of `O=C(c1ccccc1)N1CCO[C@@H]2CN(Cc3ccc[nH]3)C[C@@H]2C1`, the “Percent Effect” value is 106.1%. On to `Cc1nnc(N2CCCC3(CN(c4cccc(F)c4)CCO3)C2)o1` (stereo unspecified), for which the “Percent Effect” value is listed as -14.38%.

With `O=c1n(CC2CC2)nc(C2CCNCC2)n1Cc1ccccc1`, the “Percent Effect” value is 0.2019%. `O=C(NC1CC(F)(F)C1)[C@]12COC[C@H]1CN(Cc1ccccc1)C2.O=C(O)C(F)(F)F`: the “Percent Effect” value is reported as -29.2%. With `Cc1nc(N2CCCC2)nc2c1CCN(Cc1ccoc1)CC2.O=C(O)C(F)(F)F`, the “Percent Effect” value is listed as 6.139%. With `O=C(Cn1ccc2c(Cl)cccc21)Nc1nc[nH]n1`, the “Percent Effect” value is 213.7%. For the compound `CC(C)c1nc(CN(C)S(=O)(=O)c2cccs2)cs1`, the “Percent Effect” value came out at 0.03171%. `Cc1nc2ccccc2n1Cc1cc(C(=O)N(C)C2CCOCC2)no1`: the “Percent Effect” value is 169.5%. For `O=C(c1cccc(F)c1)N1CCCN(Cc2cscn2)CC1`, the “Percent Effect” value is on record as 112.5%.

Consider `Cc1nc(CNC(=O)NC2CCN(c3cccc(Cl)c3)C2)no1` (stereo unspecified), for which the “Percent Effect” value is recorded as 1.056%. The value for `N#Cc1cccc(NC2CC(=O)N(CCc3ccc(F)cc3)C2)n1` (stereo unspecified) was 1.885%. The value for `O=C(O)C(F)(F)F.c1cncc(COC2COC3(CCN(c4cnccn4)CC3)C2)c1` (stereo unspecified) was 8.045%. For `Cn1cc(C(=O)Nc2ccc(CC(=O)NCC(F)(F)F)cc2)nn1`, the “Percent Effect” value is given as -7.927%. The value for `O=C(CC1OCCc2ccccc21)NCC1(O)CCCCC1` (stereo unspecified) was -10.96%. For the compound `Cc1ccccc1C(CNC(=O)CSc1nnc(N)s1)N(C)C` (stereo unspecified), the “Percent Effect” value is reported as -0.498%. On to `O=C(O)C(F)(F)F.O=C(c1ccccn1)N1CCc2ncc(Cn3cccn3)n2CC1`, for which the “Percent Effect” value amounted to 108.7%. Take `CCOc1nnc(CN2CCOC(CNc3cccnn3)C2)s1` (stereo unspecified): the “Percent Effect” value is -8.583%. As for `Nc1ccnc(N2CCC(Cc3ccccc3Cl)(C(=O)O)CC2)n1`, the “Percent Effect” value is listed as 5.255%.

Turning to `Cc1cc(-c2nn3c(C4CCC4)nnc3s2)on1`, the “Percent Effect” value was 155.9%. In the case of `CC(=O)N1CCN([C@@H]2CC[C@@H](NC(=O)c3ccc(C)nc3)[C@H]2O)CC1`, the “Percent Effect” value came to 126.1%. In the case of `Cc1nn(C)c(C)c1C1CCCN1c1ncnc2[nH]ccc12` (stereo unspecified) it was 1.551%. On to `CC(Cc1ccco1)NS(=O)(=O)N1CCCCC1` (stereo unspecified), for which the “Percent Effect” value came to -4.951%. For `CCS(=O)(=O)N1CCC2(CCN(Cc3ccc(C)o3)C2)C1` (stereo unspecified), the “Percent Effect” value is reported as -25.86%. With `CCc1csc(C2CCCN(C(=O)c3ccc(OC)nc3)C2)n1` (stereo unspecified), the “Percent Effect” value is given as 6.728%. Regarding `CCc1ccc(CNC(=O)N2CCN(Cc3cc(C)no3)CC2)s1`, the “Percent Effect” value is reported as 7.686%. The value for `CCOc1ncccc1CNS(=O)(=O)N1CCOCC1` was -0.8612%. The value for `CNC(=O)[C@@H]1CN(C(=O)COC)C[C@H]1c1ccnc(N2CCCC2)n1` was 103.6%. Take `Cn1c(C(F)(F)F)nn(CCNC(=O)CCc2ccccc2)c1=O`: the “Percent Effect” value was found to be 8.562%. Consider `c1ccc(-c2nnc3n2CCN(c2nc(C4CC4)ns2)C3)cc1`, for which the “Percent Effect” value is on record as -0.2636%. For the compound `O=C(O)C(F)(F)F.O=C(c1ccncc1F)N1Cc2nc(COCC3CC3)oc2C1`, the “Percent Effect” value is 11.83%. With `CNc1cc(C)nc(N2Cc3cnn(Cc4ccc(F)cc4)c3C2)n1`, the “Percent Effect” value is recorded as 67.48%. As to `Cc1[nH]ccc1C(=O)N1CCN(C)C2(CCC(=O)N(C)CC2)C1` (stereo unspecified), the “Percent Effect” value stood at 98.32%. Turning to `CN(C)CC(=O)N1CCC2(CC1)CN(c1ncccn1)CCO2.O=C(O)C(F)(F)F`, the “Percent Effect” value came out at -4.698%.

As to `Cc1ccc(-n2c(C)nnc2SCC(O)COCc2ccco2)cc1` (stereo unspecified), the “Percent Effect” value turned out to be -12.77%. Consider `c1cc(-c2nc3c(c(NCCn4ccnn4)n2)CCNCC3)ccn1`, for which the “Percent Effect” value came out at -0.7039%.

In the case of `CC(O)CN1CCC(CN(C)Cc2cc(F)cc3cccnc23)CC1` (stereo unspecified), the “Percent Effect” value was determined as -9.016%. In the case of `CC(C)C[C@H](NC(=O)Cc1csc(-c2cccc(Cl)c2)n1)C(=O)O`, the “Percent Effect” value came out at 111.7%.

As for `Cn1cnnc1Sc1ccc(NC(=O)C2CC2)cc1Cl`, the “Percent Effect” value is recorded as -0.08341%. In the case of `CCCc1nnsc1C(=O)N1CCN(CC(C)O)CC1.Cl` (stereo unspecified) it was 3.712%. As to `Cc1cncc(CN2CC[C@@](O)(CNC(=O)c3c[nH]cn3)[C@H](O)C2)c1`, the “Percent Effect” value turned out to be 108.4%. The value for `COc1ccccc1C(C)CC(=O)N1CCN(S(N)(=O)=O)CC1` (stereo unspecified) was 6.973%. In the case of `CCOC(=O)CCCN1CCCC(C(=O)Nc2ccc(Cl)cn2)C1` (stereo unspecified) it was -9.707%; in that of `CC(CCN(C)C)NC(=O)c1cccc(C(F)(F)F)c1F` (stereo unspecified), 5.139%; in that of `CCN1CCC2(CC1)CC(COC)N(Cc1csc(C)n1)C2.O=C(O)C(F)(F)F.O=C(O)C(F)(F)F` (stereo unspecified), 21.22%. Regarding `O=C(NC1CCCN(CCc2ccccc2)C1)c1cnccn1` (stereo unspecified), the “Percent Effect” value is recorded as 115.1%.

`Cc1ncc(CNC(=O)c2nn(C)c3c2CS(=O)(=O)CC3)s1`: the “Percent Effect” value is recorded as 8.614%.

For the compound `CC(=O)N1CCN(Cc2nnc(C(C)(C)C)o2)CC1`, the “Percent Effect” value came to -8.386%. In the case of `CCCc1nc(CN2CCOC(CNc3cccnn3)C2)cs1` (stereo unspecified), the “Percent Effect” value is reported as 6.887%. In the case of `CN1CCN(C(=O)c2cccc(OCc3cscn3)c2)CC1`, the “Percent Effect” value is recorded as -0.311%. As for `CC(CN1CCOCC1)OC(=O)c1cccc2cn[nH]c12` (stereo unspecified), the “Percent Effect” value is given as -3.971%. In the case of `CC(C)NC(=O)N1CCn2c(nnc2C2CCCN2)C1` (stereo unspecified) it was 102.1%. With `O=C(NCc1ccccn1)Nc1cc(C(F)(F)F)c[nH]c1=O`, the “Percent Effect” value is listed as 4.379%. Regarding `O=c1[nH]c(CN(Cc2ccco2)C2CCCC2)nc2ccccc12`, the “Percent Effect” value was 5.367%. In the case of `CS(=O)(=O)N1C[C@H](C(=O)Nc2cccnc2)C[C@H]2OCC[C@H]21.O=C(O)C(F)(F)F`, the “Percent Effect” value is on record as -10.82%. In the case of `O=C(NCCCN1CCOCC1)c1ccc(-c2ccccc2)[nH]c1=O` it was -4.893%.

On to `Cc1cnc2c(S(=O)(=O)NC(=O)C(C)OCC3CC3)cccc2c1` (stereo unspecified), for which the “Percent Effect” value was -0.9774%. In the case of `CCCc1nc(N2CCN(CC)CC2)c2c(n1)c(C)nn2CC` it was -11.71%; in that of `CC(C)c1cc(N2CC[C@H](F)C2)n2nccc2n1`, -1.052%; in that of `Cc1nc2c(c(N3CCCC(OCc4ccccn4)C3)n1)CCNCC2` (stereo unspecified), 98.85%. Turning to `Cc1noc(C)c1CNC(=O)N1CCC(CN2CCC(C)CC2)CC1`, the “Percent Effect” value is recorded as 0.5097%. Take `CC(C)[C@H]1COC(=O)N1Cc1nccn1C(C)C`: the “Percent Effect” value is on record as -0.6769%.

With `COCCC(=O)N1CCn2cc(CN3CCN(C)CC3)nc2C1.O=C(O)C(F)(F)F.O=C(O)C(F)(F)F`, the “Percent Effect” value is given as -0.4638%. For `Cc1ccc(C2CC(=O)NCc3nc(N)sc32)cc1C` (stereo unspecified), the “Percent Effect” value stood at 0.1432%. `O=C1C(NCc2nnc3n2CCCC3)CCCN1c1cccc(F)c1` (stereo unspecified): the “Percent Effect” value is -1.768%.

`Cc1nnc([C@]23COC[C@H]2CN(S(=O)(=O)c2cccnc2)C3)o1.O=C(O)C(F)(F)F`: the “Percent Effect” value was 103.4%. `CSCc1cc(F)ccc1CNCc1cccc(O)c1`: the “Percent Effect” value is 105.8%. For `CS(=O)(=O)N1C[C@@H]2CC[C@H](C1)N(C/C=C/c1ccc(F)cc1)C2`, the “Percent Effect” value turned out to be -3.791%. As to `Cc1ccc(C(=O)NCc2ccccc2S(=O)(=O)N(C)CCO)cc1F`, the “Percent Effect” value is given as -6.958%. `COc1cccc(CNc2c(C)nn(C(C)C)c2C)c1.Cl`: the “Percent Effect” value was -5.673%. The value for `Cc1ccc2cc(CN(C)Cc3ccccn3)c(=O)[nH]c2c1` was 3.618%; that for `COCc1cnc2n1CCN(C(=O)c1cc3ccccc3o1)C2C` (stereo unspecified) was -14.51%; that for `CCOCC(=O)N1CCC2(CC1)CC(c1ccccc1)CO2` (stereo unspecified) was 118.3%. The value for `CCSc1ccccc1C(=O)NCCN1CCC(c2cccs2)CC1` was 153.4%; that for `CSCC[C@@H](CO)n1ccnc1-c1ccc(C)o1` was -18.99%.

With `CN1CCN(CC2CC2)C(=O)c2cnc(N3CCCCC3)nc21`, the “Percent Effect” value is listed as 8.561%. Take `COc1ncnc(N(C)C)c1NC(=O)Cc1cc(F)ccc1F`: the “Percent Effect” value turned out to be -32.31%.

With `Cc1nn(C)c(C)c1C(=O)N1CCN(C(=O)CC2CCCCC2)CC1`, the “Percent Effect” value is -14.94%. The value for `COc1ccc(C2=CCN(C(=O)C3CCCN(C(C)=O)C3)CC2)cc1` (stereo unspecified) was 109.7%; that for `Cc1noc(C)c1CN(C)C(=O)CCOc1ccc(Cl)cc1` was 13.27%; that for `CCS(=O)(=O)N1CCc2ccc(NC(=O)Nc3cccc(SC)c3)cc21` was 9.677%. For `Cc1cc(C)n(CC(C)NC(=O)C2(c3ccc(F)cc3)CC2)n1` (stereo unspecified), the “Percent Effect” value is -1.516%. Regarding `CC(C)N1CCO[C@H]2CN(C(=O)c3ccc(N(C)C)cc3)C[C@H]21`, the “Percent Effect” value is -8.625%. Take `CC(=O)N1CCC(N2CCOC[C@H]2c2nc(-c3cccnc3)c[nH]2)CC1`: the “Percent Effect” value is listed as 31.59%. In the case of `COc1ccc(OCCN(C)C(=O)c2ccc(OC)cc2O)cc1` it was 93.52%. With `CSCC(CCO)NC(=O)Nc1cc(Br)ccc1C` (stereo unspecified), the “Percent Effect” value amounted to 9.066%. In the case of `CCn1cc(CN2CCCC(COc3ccccc3F)C2)cn1` (stereo unspecified) it was 9.663%; in that of `O=C1CO[C@@H]2CN(C(=O)CCc3ccccc3)C[C@H]2N1`, -22.36%. On to `NC(=O)Cn1c(SCc2noc(-c3ccsc3)n2)nnc1C1CC1`, for which the “Percent Effect” value was 7.901%.

Turning to `Cc1nc(CN2CCCC(NCc3ccc4c(c3)CCO4)C2)no1` (stereo unspecified), the “Percent Effect” value was 109.8%.

For the compound `Cc1ccc(-n2ccc3nc(N4CCCC4)ncc3c2=O)cc1C`, the “Percent Effect” value was -4.635%. Take `Cc1cccc(CN2CCCC(O)(CNCc3ncccc3C)C2=O)c1` (stereo unspecified): the “Percent Effect” value came out at 4.315%. Consider `Cc1ccc(Nc2nccc(C3CN(CC(N)=O)C3)n2)nc1`, for which the “Percent Effect” value came out at -11.37%.

Consider `O=C(c1ccccn1)N1C[C@@H]2CC[C@H](C1)N(C(=O)Cc1cccs1)C2`, for which the “Percent Effect” value was -18.37%. As to `COCc1ccccc1CNC(=O)CN1CCC2(CCOC2)C1` (stereo unspecified), the “Percent Effect” value is reported as -0.6554%.

Take `CNc1cc(C2CCN2c2ncccn2)nc(C)n1` (stereo unspecified): the “Percent Effect” value is 95.15%.
